PubChem BioAssay AID540317 (National Center for Advancing Translational Sciences (NCATS), 2011)
Screen size: about 390,000 compounds; about 2,200 (0.56%) were called active. Entries that show only a call come without a potency. Roughly 3% stayed inconclusive and do not appear here. Calls come from the whole dose curve; as a rule, active = well fitted inhibition curve with a large enough effect; inconclusive = small, poorly fitted or top-dose-only effect; inactive = no such curve, though single readings can be large or run the other way. This excerpt belongs to a sample that is enriched for actives.
Note: nearly all actives have a fitted effect of over 70% in size.
Potency is the fitted concentration of half-maximal effect.

These compounds were tested against Chromobox protein homolog 1 (Homo sapiens) (UniProt P83916) (assay: HTS for Inhibitors of HP1-beta Chromodomain Interactions with Methylated Histone Tails). Settings: AlphaScreen HP1-beta / biotin-H3K9me3 peptide binding; series mostly up to 114 µM.
Sequence of Chromobox protein homolog 1 (Homo sapiens) (P83916 whole entry, looked up): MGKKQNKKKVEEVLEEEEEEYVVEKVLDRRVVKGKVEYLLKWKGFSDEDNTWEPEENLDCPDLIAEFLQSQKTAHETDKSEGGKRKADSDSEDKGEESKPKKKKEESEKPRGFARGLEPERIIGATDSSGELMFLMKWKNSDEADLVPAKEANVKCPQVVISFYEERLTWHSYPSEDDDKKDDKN
In short: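 Compound inhibition of the preformed complex between 50 nM HP1-beta and 50 nM biotinylated H3K9me3 peptide was read by AlphaScreen. Buffer was PBS pH 7.4 with 0.01% Tween-20. Incubations ran 30 min at room temperature, with 10 ug/mL donor/acceptor beads.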
For `Cc1cc(N=Nc2ccc3ccccc3c2)ccc1O`, the Potency was 50.1 µM (active).
With `CC(C)(C)c1ccc(/C=C/C(=O)NC2CCS(=O)(=O)C2)cc1` (configuration not stated) the Potency was “inactive”.
With `CCCC(=O)NC(=S)Nc1ccc(CN2CCOCC2)cc1` the Potency was “inactive”.
In the case of `COc1ccc(-c2ccc(OC)c(C3C4C=CCC(C)C4C(=O)N3Cc3ccccc3)c2)cc1C` (configuration not stated), the Potency is reported as “inactive”.
`COc1ccc(Cn2ccn(Cc3cccc(OC)c3)c(=O)c2=O)cc1` was tested, and the Potency was “inactive”.
With `Cn1c(=O)c(=O)n(C)c2cc(S(=O)(=O)NCCc3ccccc3)ccc21` the Potency was “inactive”.
For `O=C(NC(=S)Nc1ncccn1)c1ccccc1Br`, the Potency was “inactive”.
With `COc1ccc(Cl)cc1NC(=O)c1sc2nc3c(cc2c1N)CN(C)CC3` the Potency was “inactive”.
For `Cc1ccc(Cl)cc1N(C)C(=O)Cn1nc(Cc2cccnc2)c2ccccc2c1=O`, the Potency was “inactive”.
For `CCN1CCN(c2cc(C)c3cc(NC(=O)c4cc(Cl)ccc4OC)ccc3n2)CC1`, the Potency was “inactive”.
`Cc1ccc(Cc2nc3ccccc3nc2SCC(=O)Nc2cccc(C(F)(F)F)c2)cc1` was tested, and the Potency was “inactive”.
In the case of `Cc1ccc(NC(=O)C(Cc2ccccc2)NS(=O)(=O)c2ccc3c(c2)oc(=O)n3C)cc1C` (configuration not stated), the Potency is reported as “inactive”.
In the case of `COc1ccc(N2CCN(C(CNS(=O)(=O)c3ccc(C)cc3)c3ccccc3)CC2)cc1` (configuration not stated), the Potency is reported as 31.6 µM (active).
With `COc1ccc(CNC(=O)CCc2c(C)nn(-c3ccc(N4CCCC4)nn3)c2C)cc1` the Potency was “inactive”.
In the case of `Cc1ccc(-c2nc(S(=O)(=O)c3ccc(C)cc3)c(N3CCCCCC3)o2)cc1`, the Potency is reported as “inactive”.
For `CC(C)OC(=O)c1cc(NC(=O)C2C3CCC(O3)C2C(=O)O)cc(C(=O)OC(C)C)c1` (configuration not stated), the Potency was “inactive”.
In the case of `COc1ccc(C2/C=C\CN(C(=O)c3ccc(C)cc3)C(Cc3ccccc3)C(=O)N2Cc2ccc(F)cc2)cc1` (configuration not stated), the Potency is reported as “inactive”.
With `Cc1ccc(NC(=O)Nc2sc3nc4n(c(=O)c3c2C)CCC(C)CC4)c(Cl)c1` (configuration not stated) the Potency was “inactive”.
For `COc1cc(/C=N/Nc2ccc(C)cc2)cc(Br)c1O`, the Potency was 79.4 µM (active).
With `CCOc1ccc(-n2c(N)c(C(=O)NCC3CCCO3)sc2=S)cc1` (configuration not stated) the Potency was 17.8 µM (active).
`CC(C)Cn1c(=O)c2ccccc2n2c(-c3cccc(Cl)c3)nnc12` was tested, and the Potency was “inactive”.
`COc1ccc(/C=C/C(=O)c2cc(Br)ccc(=O)c2O)cc1` was tested, and the Potency was 50.1 µM (active).
For `COc1ccc(Cl)cc1NC(=O)CCS(=O)(=O)c1ccc(Br)cc1`, the Potency was 12.6 µM (active).
`CCC(=O)Nc1cccc(C(=O)OCc2cc(=O)n3nc(CC)sc3n2)c1` was tested, and the Potency was “inactive”.
With `Cc1ccc(CSCC2Nc3ccc(C(=O)N4CCN(c5ccc(F)cc5)CC4)cc3NC2=O)cc1` (configuration not stated) the Potency was 20 µM (active).
`O=C(NC1=CC(=O)c2ccccc2C1=O)c1ccccc1` was tested, and the Potency was 22.4 µM (active).
For `Cc1ccc(Nc2nc3ccccc3nc2-n2nc(C)cc2C)c(Cl)c1`, the Potency was “inactive”.
In the case of `O=C(O)C1CC=CC2CCN(C3CCCCC3)C(=O)C21` (configuration not stated), the Potency is reported as “inactive”.
For `Cc1cccc(C)c1-n1ncc(C(=O)NCCCN2CCCCC2)c1C1CCN(C(=O)OC(C)(C)C)CC1`, the Potency was “inactive”.
In the case of `O=C(c1cccs1)c1cn(CCOc2ccc(Cl)cc2)c2ccccc12`, the Potency is reported as “inactive”.
In the case of `c1ccc(CSc2nnc(-c3ccco3)c(-c3ccco3)n2)cc1`, the Potency is reported as 39.8 µM (active).
`COc1ccc(/C=N/n2c(C)cc(C)cc2=O)cc1` was tested, and the Potency was “inactive”.
In the case of `CC1CCCCC1NC(=O)CSc1nnc(-c2ccncc2)n1CCCN(C)C` (configuration not stated), the Potency is reported as 28.2 µM (active).
`O=C(CSc1nc2ccccc2nc1Cc1ccccc1)N1CCCCC1` was tested, and the Potency was “inactive”.
For `O=C(NCc1ccccn1)[C@]1(C(F)(F)F)C[C@H](CCc2ccccc2)CCCO1`, the Potency was “inactive”.
With `CC1CCc2noc(NC(=O)c3ccc([N+](=O)[O-])cc3)c2C1` (configuration not stated) the Potency was “inactive”.
In the case of `CCOC(=O)c1ccccc1NC(=O)c1sc2nc(-c3ccc(F)cc3)cn2c1C`, the Potency is reported as “inactive”.
For `Cc1ccc(S(=O)(=O)N2CCN(c3nc(-n4cnc5ccccc54)nc4ccccc34)CC2)cc1`, the Potency was “inactive”.
With `CCOc1ccc(Nc2nc3c(S(=O)(=O)c4cccc(Cl)c4)nnn3c3ccsc23)cc1` the Potency was “inactive”.
For `CC/C=C/C(=O)N1CC2(CC(c3cccc(NC(=O)CC)c3)=NO2)C[C@H]1C(N)=O` (some centres not stated), the Potency was “inactive”.
`CCc1cnc2c(c1SCC(=O)N1CCC(C)CC1)c(=O)n(C)c(=O)n2C` was tested, and the Potency was “inactive”.
For `CCOc1ccc(NC(=O)c2cc(S(=O)(=O)N3CCCC3)c[nH]2)cc1`, the Potency was “inactive”.
`CC(=O)c1ccc(N2CCN(CC(=O)Nc3ccccc3N3CCOCC3)CC2)cc1` was tested, and the Potency was “inactive”.
`COc1ccc(S(=O)(=O)NC(C)C(=O)N2CCCCCC2)cc1` (configuration not stated) was tested, and the Potency was “inactive”.
With `Nc1[nH][nH]c(=O)c1N=Nc1ccc2c(c1)OCO2` the Potency was “inactive”.
In the case of `CSc1nc(-c2ccccc2Cl)nc2c1Cc1c(CO)cnc(C)c1O2`, the Potency is reported as “inactive”.
`Cc1ccc(CNC(=O)CSc2c(C)cnc3c2c(=O)n(C)c(=O)n3C)cc1` was tested, and the Potency was “inactive”.
With `COc1ccc(Cl)cc1NC(=O)CN(C)Cc1ccc(OC)c(OC)c1` the Potency was 39.8 µM (active).
For `Oc1ccc2ccccc2c1N=Nc1nccs1`, the Potency was 6.31 µM (active).
In the case of `CN(C)c1ccc(Nc2c3c4c(cccc4n(C)c2=O)C(=O)c2ccccc2-3)cc1`, the Potency is reported as 4.47 µM (active).
In the case of `Cc1noc(C)c1S(=O)(=O)Nc1ccc(C(=O)N2CCN(c3ccc(F)cc3)CC2)cc1`, the Potency is reported as “inactive”.
`COc1ccc(N2C(=O)/C(=C\c3ccco3)N=C2SCC(N)=O)cc1Cl` was tested, and the Potency was “inactive”.
For `COc1ccc(N2CCN(c3cc(C)nc4nncn34)CC2)cc1`, the Potency was “inactive”.
With `O=c1cc(-c2ccccc2)n2c(SCc3ccccc3)nnc2[nH]1` the Potency was “inactive”.
In the case of `O=C(Nc1ccc(CSc2ccccc2)cc1)c1ccc(CN2CCOCC2)cc1`, the Potency is reported as “inactive”.
`COC(=O)c1ccc(OC)c(Cn2c(=O)n(Cc3ccccc3)c(=O)c3c2c2cc(OC)ccc2n3C)c1` was tested, and the Potency was “inactive”.
For `O=C(CN1CCN(c2cccc(Cl)c2)CC1)Nc1ccc(S(=O)(=O)N2CCOCC2)cc1`, the Potency was “inactive”.
In the case of `O=c1ccc2c(-c3ccccc3S(=O)(=O)O)c3ccc(O)c(O)c3oc-2c1O`, the Potency is reported as 1 µM (active).
`Cc1cc(C)cc(NC(=O)CSc2nc3nccnc3c(=O)n2CCc2c[nH]c3ccccc23)c1` was tested, and the Potency was “inactive”.
In the case of `COc1ccc(S(=O)(=O)NCC(c2ccc(C)cc2)N2CCN(C)CC2)cc1OC` (configuration not stated), the Potency is reported as “inactive”.
For `COc1ccc(/C=C/c2noc(-c3ccccc3O)n2)cc1OC`, the Potency was “inactive”.
For `Cc1ccc(CNC(=O)C2(C(F)(F)F)C/C(=C\CCO)CCCO2)o1` (configuration not stated), the Potency was “inactive”.
